Source: PubChem BioAssay AID504332 (National Center for Advancing Translational Sciences (NCATS), 2011)
The campaign covered roughly 350,000 compounds. About 31,000 (8.9%) were called active. A call without a number means that no potency is given here. Inconclusive results (about 15%) are left out. The sample as a whole holds a higher share of actives than the screen did. A number with no mark means an inactive call. Calls come from the whole dose curve; as a rule, active = well fitted inhibition curve with a large enough effect; inconclusive = small, poorly fitted or top-dose-only effect; inactive = no such curve, though single readings can be large or run the other way.

Biological target: Histone-lysine N-methyltransferase EHMT2 (Homo sapiens) (UniProt Q96KQ7)
Sequence (Q96KQ7 913-1193 limits assumed): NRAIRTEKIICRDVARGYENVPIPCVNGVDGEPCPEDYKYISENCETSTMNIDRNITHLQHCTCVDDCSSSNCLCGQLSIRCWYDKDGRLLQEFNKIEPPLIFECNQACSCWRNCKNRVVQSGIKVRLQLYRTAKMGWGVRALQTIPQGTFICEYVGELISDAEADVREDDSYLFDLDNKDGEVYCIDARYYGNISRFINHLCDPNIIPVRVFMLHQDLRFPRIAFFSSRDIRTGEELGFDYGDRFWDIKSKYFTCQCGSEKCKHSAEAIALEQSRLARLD
Assay: qHTS Assay for Inhibitors of Histone Lysine Methyltransferase G9a; note: nearly all actives have a fitted effect of over 75% in size
Conditions: G9a H3K9 monomethylation, AlphaScreen, 2 h; series mostly up to 59 µM
In short: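 Enzyme 20 nM + cpd, 15 min RT; add b-H3K9 pep 500 nM / SAM 20 uM; 2 h RT; anti-H3K9me1 Ab 0.5 ug/mL + SA donor / anti-rabbit acceptor beads 20 ug/mL each, 10 min; AlphaScreen read.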
Potency is the fitted concentration of half-maximal effect.

Structure (SMILES)	Potency	activity, negative = inhibition
COc1ccc(OC)c(NC(=O)CSC2=Nc3ccccc3C3=NC(CC(=O)NCCc4ccccc4)C(=O)N23)c1 (configuration not stated)	inactive	–
COCCNC(=O)C(c1ccc(C)o1)N(Cc1ccccc1)C(=O)Cn1nnc2ccccc21 (configuration not stated)	inactive	–
CC(OC(=O)c1ccc2ccccc2n1)C(=O)c1ccccc1 (configuration not stated)	inactive	–
COc1ccccc1C(=O)NC(=O)COC(=O)C1CC1	inactive	–
COc1ccc(NS(=O)(=O)c2ccc(NC(C)=O)cc2)cc1OC	inactive	–
COc1ccc([C@H]2CC(=O)C=C(/C=C/c3ccccc3)C2)cc1	–	-12.4% [at 2.33 µM]
COc1ccc(Nc2cc(=O)n(-c3ccccc3)c3c2c(=O)n(C)c(=O)n3C)cc1	inactive	–
CCOc1cc(CNC(=O)c2sc3ncnc(N(C)C4CCCCC4)c3c2C)ccc1OC	inactive	–
CC(C)Nc1ccc(-n2nc3ccccc3[n+]2[O-])cc1	–	12.3% [at 102 µM]
CCOC(=O)C1CCCN(CC(=O)Nc2cc(C)c3c(=O)oc4ccccc4c3n2)C1 (configuration not stated)	inactive	–
COc1ccc(NS(=O)(=O)c2ccc(F)cc2F)cn1	–	9.65% [at 102 µM]
CN(C)c1cccc(C(=O)Nc2nc3ccc(S(=O)(=O)NC(C)(C)C)cc3s2)c1	inactive	–
O=C(CC1N=C2c3ccccc3N=C(SCc3cccc(Cl)c3)N2C1=O)NCc1ccc2c(c1)OCO2 (configuration not stated)	inactive	–
CCN(CC)S(=O)(=O)c1ccc(N2CCOCC2)c(C(=O)O)c1	inactive	–
Cc1ccc(-c2cnc(NCc3ccc(C(C)C)cc3)n2C)cc1	2.82 µM (active)	–
Cc1cccc(C(=O)NCCc2nc3ccccc3n2Cc2ccccc2Cl)c1	inactive	–
CCOC(=O)N1CCN(CC(=O)n2c(C)c(C)c3ccccc32)CC1	12.6 µM (active)	–
CCOCCCNCc1cc(Br)ccc1OCC	–	1.6% [at 12.7 µM]
NS(=O)(=O)c1ccc(NC(=O)COc2ccc(S(=O)(=O)NC3CCCCC3)cc2)cc1	inactive	–
CN1CCN(/N=C2/C(=O)Nc3ccc([N+](=O)[O-])cc32)CC1	50.1 µM (active)	–
Cc1ccc(NC(=O)CN2C(=O)C(c3ccc(F)cc3)=NC23CCCCCC3)c(C)c1	inactive	–
O=S(=O)(NC(=S)Nc1ccccc1)c1ccc(F)cc1	1.58 µM (active)	–
COc1ccc(-n2nc(C(=O)NCCc3ccc(Cl)cc3)c3c4ccccc4n(C)c3c2=O)cc1Cl	inactive	–
COc1ccc(OCC(=O)OCCN(C)C)cc1	inactive	–
CCN(CC(=O)Nc1c(F)cccc1F)C(=O)c1ccc(-c2ccccc2)cc1	inactive	–

Structure (SMILES)	Potency	activity, negative = inhibition
COc1ccc(OC)c(CCNC(=O)c2nn(C)c3c2CS(=O)(=O)c2ccccc2-3)c1	inactive	–
COC(=O)c1cc(S(=O)(=O)NCC2CCN(Cc3ccc(Cl)cc3)CC2)cn1C	inactive	–
COc1ccccc1NC(=O)CSc1oc(-c2ccco2)nc1S(=O)(=O)c1ccc(Br)cc1	inactive	–
COc1cccc(CNC(=O)C2CCN(S(=O)(=O)c3ccc4c(ccn4C)c3)CC2)c1	inactive	–
COc1ccccc1-c1cc(C(=O)N2CCCCC2)no1	inactive	–
O=C(COc1ccccc1[N+](=O)[O-])N/N=C/c1ccc[nH]1	inactive	–
Cc1ccsc1-c1cc(C(=O)O)c2c(ccc3ccccc32)n1	inactive	–
COc1ccc(C2CC(c3ccccc3)=NN2C(=O)COC(=O)COc2ccccc2)cc1 (configuration not stated)	inactive	–
COc1ccc(C)cc1NC(=O)CCc1c(C)nn(-c2ccc(N3CCOCC3)nn2)c1C	inactive	–
CN(C)CCCN(C(=O)COc1ccccc1)c1nc2c(Cl)cccc2s1	31.6 µM (active)	–
COc1ccc(CNC(=O)c2ccc(NC(=O)N3CC4CCCN4c4ccccc43)cc2)cc1 (configuration not stated)	7.08 µM (active)	–
Cc1cccc(C(=O)Nc2ccc(-c3nc4ncccc4o3)cc2C)c1	inactive	–
Cc1nnc(SCC(=O)Nc2cccc(N)c2)n1-c1ccccc1	inactive	–
COc1ccc(-n2c(SCC(=O)NCc3cccs3)nnc2-c2ccoc2C)cc1	–	-7.6% [at 12.7 µM]
CC(NC(=O)c1ccc(N2CCNCC2)c([N+](=O)[O-])c1)C12CC3CC(CC(C3)C1)C2 (configuration not stated)	inactive	–
CC(C)CNC(=O)COC(=O)/C=C/c1ccco1	inactive	–
O=C(CSc1nc(=O)[nH]c2c1CCCC2)Nc1cc(C(F)(F)F)ccc1Cl	inactive	–
CC(OC(=O)c1ccccc1N1C(=O)C2C3CCC(C3)C2C1=O)C(=O)c1ccccc1 (configuration not stated)	inactive	–
COc1ccc(S(=O)(=O)N2CCC(C(=O)N3CCc4ccccc4C3)CC2)cc1OC	inactive	–
CC1CC(C)CN(C/C=C/c2ccccc2[N+](=O)[O-])C1 (configuration not stated)	50.1 µM (active)	–
CCOc1ccccc1N1CCN(C(=S)Nc2ccc(S(N)(=O)=O)cc2)CC1	inactive	–
CCCC(=O)N(CCc1ccccc1)Cc1nc2ccccc2c(=O)[nH]1	inactive	–
FC(F)(F)c1ccc(-n2cn[nH]c2=S)cc1	8.91 µM (active)	–
S=c1nc2ccccc2c2nc(-c3cccnc3)[nH]n12	10 µM (active)	–
CC(C)NC(=S)N1CCN(C(c2ccccc2)c2ccccc2)CC1	–	7.96% [at 102 µM]

Structure (SMILES)	Potency	activity, negative = inhibition
COC(=O)CN1C(=O)[C@H]2[C@@H](/C=C/c3ccccc3)N3C(=O)CN(Cc4ccccc4)C(=O)[C@@]3(Cc3ccccc3)[C@H]2C1=O	–	22.8% [at 102 µM]
COc1cccc(-c2cc(C(=O)Nc3ccc(C)cc3)[nH]n2)c1	inactive	–
COC1=C(N2CCOCC2)C(=O)c2ccccc2C1=O	3.55 µM (active)	–
Cc1nn(CC(=O)N/N=C/c2ccc(F)cc2)c(C)c1[N+](=O)[O-]	–	-0.915% [at 102 µM]
COCC1CCN(C(=O)c2ccc3oc(Cc4ccccc4)nc3c2)C1 (configuration not stated)	inactive	–
Cc1ccc2cc(C#N)c(SCC(=O)NCC3CCCO3)nc2c1C (configuration not stated)	inactive	–
CCCCN(CC(=O)Nc1cccc(S(=O)(=O)N2CCCC2)c1)Cc1nc2ccccc2c(=O)[nH]1	7.94 µM (active)	–
CCc1ccc(NC(=O)CN2C(=O)CCSc3ccc(S(=O)(=O)N4CCCC4)cc32)cc1	inactive	–
Cc1cccc(N2CCN(C(=O)c3cccc(S(=O)(=O)N4CCc5ccccc5C4)c3)CC2C)c1 (configuration not stated)	inactive	–
CCOc1cc(/C=C(\C#N)C(=O)Nc2ccccc2C)ccc1OCc1cc(=O)n2nc(CC)sc2n1	inactive	–
COc1cccc(OCCn2c(-c3ccc(Br)cc3)nc3ccccc3c2=O)c1	inactive	–
CN(C(=O)CSc1nc2ccccc2n1Cc1ccccc1C#N)c1ccccc1	inactive	–
Cn1c(SCC(=O)N2CCCC2)nnc1-c1ccc2c(c1)OCO2	inactive	–
CN(C)S(=O)(=O)c1cccc(NC(=O)Cc2ccsc2)c1	inactive	–
O=C(/C=C/Nc1ccccc1OC(F)(F)F)C(F)(F)F	inactive	–
Cc1cccc(-n2ccnc2SCC(=O)Nc2cc(C(F)(F)F)ccc2Cl)c1	14.1 µM (active)	–
CN(c1ccccc1)S(=O)(=O)c1cccc(NC(=O)Cc2ccc(Cl)cc2)c1	–	-10.8% [at 12.7 µM]
CCC1=Nc2cc(C(=O)NCC(C)c3ccccc3)ccc2Sc2ccc(C)cc21 (configuration not stated)	inactive	–
CCCCOc1ccc(C(C)(O)CCN2CCOCC2)cc1 (configuration not stated)	inactive	–
O=C(Nc1nnc(C2=COCCO2)o1)c1ccc([N+](=O)[O-])s1	44.7 µM (active)	–
CC(C)(C)c1ccc(S(=O)(=O)N2CCN(C(=O)c3ccc4c(c3)C(=O)N(Cc3ccncc3)C4=O)CC2)cc1	inactive	–
O=[N+]([O-])c1cc(S(=O)(=O)N2CCCC2)ccc1NN=C1CCCC1	inactive	–
CCOC(=O)c1ccc(NC(=O)CCS(=O)(=O)c2ccc(C)cc2)cc1	inactive	–
O=C(Nc1cccc(Cl)c1N1CCOCC1)c1ccc2c(c1)OCCO2	inactive	–
COc1ccc(OC)c(CNC(=O)Cn2nc(C)c3c(C)n(-c4ccccc4)nc3c2=O)c1	inactive	–

Structure (SMILES)	Potency	activity, negative = inhibition
COc1ccc(-c2nc(Cn3c(=O)cc(C)c4c(C)nn(-c5ccccc5)c43)c(C)o2)c(OC)c1	inactive	–
Cc1cc(C)c(S(=O)(=O)N(C)CC(=O)NCC2CCCO2)c(C)c1 (configuration not stated)	inactive	–
COCCCNC(=S)N(CCN(C)C)Cc1cc2cc3c(cc2[nH]c1=O)OCCO3	35.5 µM (active)	–
Cc1cn(C)c(CC(=O)NCc2ccccc2)c1C(=O)O	inactive	–
CCC(=O)c1ccc(OC(=O)/C=C/c2cc(OC)c(OC)c(OC)c2)cc1	inactive	–
S=C(NNC(=S)NC1CC2C=CC1C2)NC1CC2C=CC1C2 (configuration not stated)	2 µM (active)	–
c1nnc2c3c4c(sc3ncn12)CCC4	inactive	–
O=C(Nc1cc(-c2nc3ccccc3o2)ccc1Cl)c1cc([N+](=O)[O-])ccc1N1CCOCC1	inactive	–
Cc1ccc(N(Cc2cc3ccccc3[nH]c2=O)C(=O)c2cccs2)cc1	inactive	–
Cc1cccc(C)c1N1CCN(S(=O)(=O)N2CCCCC2)CC1	inactive	–
O=C(CCn1c(=O)[nH]c2ccccc2c1=O)NCCCN1CCN(c2cccc(Cl)c2)CC1	inactive	–
Fc1ccc(Nc2nc(SCc3ccccc3Cl)nc3ccccc23)cc1	inactive	–
CC(=O)NC12CC3CC(C1)CC(C(=O)N1CCN(S(=O)(=O)c4cccs4)CC1)(C3)C2	–	5.2% [at 12.7 µM]
Cc1nn2c3ccccc3nc2n(C)c1=O	inactive	–
COc1cc2nc(Cl)nc(NCCO)c2cc1OC	inactive	–
CC(=O)N(C1=C(Cl)C(=O)c2ccccc2C1=O)c1ccc(C(=O)O)cc1	0.891 µM (active)	–
CCS(=O)(=O)c1nc(S(=O)(=O)c2ccc(C)cc2)c(NCc2ccc(Cl)cc2)s1	inactive	–
CCOC(=O)c1c(NC(=O)/C=C/c2ccco2)sc(C)c1C	44.7 µM (active)	–
CC1=NN(c2ccc(Cl)c(C(=O)O)c2)C(=O)/C1=C/c1ccc(-c2ccccc2[N+](=O)[O-])o1	31.6 µM (active)	–
CCCOc1ccccc1C(=O)NCCCC(=O)O	inactive	–
CC(=O)c1ccc(N2CCN(C3C(=O)c4ccccc4N3C(C)=O)CC2)cc1 (configuration not stated)	inactive	–
CCOc1ccc(S(=O)(=O)N2CCCC(C(=O)N3CCC(C(N)=O)CC3)C2)cc1Cl (configuration not stated)	inactive	–
